Source: PubChem BioAssay (National Center for Advancing Translational Sciences (NCATS))
Tb PYK inh: qHTS of Trypanosoma Brucei Inhibitors | Potency, µM (series often up to 76.8 µM), without a hit: top-dose activity, negative = inhibition, actives largely listed as inhibitors | 0.12% of 410,000 active | pyruvate kinase (Trypanosoma brucei), Q57TT1 | TbPYK enzyme, Kinase-Glo Plus ATP luminescence, 45 min; note: potency is the fitted concentration of half-maximal effect; % is set by controls: 0 for no effect and ±100 for the full control effect; nearly all actives have a fitted effect of over 50% in size
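Luminescent Kinase-Glo Plus end-point after 45 min room-temperature reaction of T. brucei pyruvate kinase started with 130 uM ADP (final). Buffer TEA 50 mM pH 7.2 with KCl, MgCl2, BSA, Tween-20; titration-based qHTS with fitted concentration-effect curves.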
RE007 growth inh: qHTS Assay for Inhibitors of the HIV-1 protein Vpr | S. pombe RE007 Vpr strain, BacTiter-Glo ATP luminescence, 24 h | Potency, µM (top dose mostly 92.2 µM), for the others: at the top dose activity change, negative = less growth, hits mostly inhibitors | 0.21% of 360,000 active | AID 651644, 2012; active = well fitted falling curve with a large enough effect; inconclusive = small, poorly fitted or top-dose-only effect; inactive = no such curve, though single readings can be large or run the other way; note: potency is the fitted concentration of half-maximal effect; % is set by controls: 0 for no effect and ±100 for the full control effect; nearly all actives have a fitted effect of over 50% in size
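Fission yeast RE007 carrying one integrated HIV-1 vpr copy, seeded at OD 0.01 in PMG+AL medium with 23 nL pinned compound. Grown 24 h at 30 degrees; viability read by BacTiter-Glo luminescence after 5 min.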
Cycloheximide cs: Cycloheximide Counterscreen for Small Molecule Inhibitors of Shiga Toxin. max response, %. 12% of 300,000 active. cell reporter, cycloheximide protein synthesis inhibition counterscreen; in the data active = max response mostly above about 13%, no sharp cut-off; inactive = mostly below about 14%; note: read at 38.3 µM for the half of the compounds with a filed dose; 0% is about no effect
Giardia FBPA inh: qHTS Assay for Inhibitors of Fructose-1,6-bisphosphate Aldolase from Giardia Lamblia. A8B2U2. purified Giardia FBPA. Potency, µM (doses to about 59.6 µM), inactives show at the top dose activity, negative = inhibition, most hits filed as inhibitors. 0.71% of 290,000 active. AID 2451, 2010; note: potency is the fitted concentration of half-maximal effect; % is set by controls: 0 for no effect and ±100 for the full control effect; nearly all actives have a fitted effect of over 55% in size
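40 nM FBPA preincubated 10 min at RT with compound (up to 57.5 uM final), then substrate plus GAPDH/TPI/NAD/arsenate coupling and diaphorase/resazurin added. Fluorescence read after 20 min at RT, 525/598 nm.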
Shiga inhibitor: A qHTS for Small Molecule Inhibitors of Shiga Toxin. Vero cells, Shiga toxin protein synthesis inhibition reporter. inhibition, % at 38.7 µM. 9.2% of 290,000 active. AID 2315, 2010; in the data active = inhibition mostly above about 28%, no sharp cut-off; inactive = mostly below about 43%; note: 0% is about no effect
LmPK inh: qHTS Assay for Inhibitors of Leishmania Mexicana Pyruvate Kinase (LmPK) | Q27686 | purified LmPK, Kinase-Glo ATP luminescence, 1 h | Potency, µM (doses to about 57.5 µM), without a hit: at the highest dose activity change, negative = inhibition, actives largely listed as inhibitors | 0.37% of 290,000 active | AID 1721, 2009; note: potency is the fitted concentration of half-maximal effect; % is set by controls: 0 for no effect and ±100 for the full control effect
Target sequence (Q27686 whole entry, looked up): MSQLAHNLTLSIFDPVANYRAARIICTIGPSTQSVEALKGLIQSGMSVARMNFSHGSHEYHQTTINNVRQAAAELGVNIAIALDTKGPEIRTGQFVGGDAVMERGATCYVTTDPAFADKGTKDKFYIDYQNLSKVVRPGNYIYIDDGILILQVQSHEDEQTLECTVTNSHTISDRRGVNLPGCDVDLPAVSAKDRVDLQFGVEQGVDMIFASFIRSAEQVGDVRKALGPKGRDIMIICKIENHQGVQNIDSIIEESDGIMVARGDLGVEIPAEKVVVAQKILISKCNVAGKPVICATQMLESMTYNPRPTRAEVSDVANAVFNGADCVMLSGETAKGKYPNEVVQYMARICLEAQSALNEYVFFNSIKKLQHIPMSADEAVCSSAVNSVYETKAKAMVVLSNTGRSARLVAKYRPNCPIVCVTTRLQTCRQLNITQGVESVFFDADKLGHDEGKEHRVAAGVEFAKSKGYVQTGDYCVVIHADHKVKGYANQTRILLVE
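Screened at intermediate enzyme activity to detect both inhibitors and activators: LmPK at 0.1 nM, with a 0.5 nM enzyme column as activation reference. PEP 0.5 mM, ADP 0.1 mM; ATP detected by luminescence after 1 h.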
An asterisk follows results filed as active; [ ] = remark or other dose. This is one part of a sample in which hits are shown more often than they occur. Unless noted, calls come from the whole dose curve; as a rule, active = well fitted curve in the direction sought with a large enough effect; inconclusive = small, poorly fitted or top-dose-only effect, or another doubt; inactive = no such curve, though single readings can be large; an effect the other way counts as inactive or inconclusive.

Results for COc1ccccc1C(=O)Nc1nc(-c2cccs2)c(NC(C)=O)s1 ?
Tb PYK inh: -1%; RE007 growth inh: -10%; Cycloheximide cs: 30*; Giardia FBPA inh: 6%; Shiga inhibitor: 57*; LmPK inh: -3%

Results for Nn1cnnc1N/N=C/c1cc(Br)cc(Br)c1O ?
Tb PYK inh: 1%; RE007 growth inh: 1%; Cycloheximide cs: -3; Giardia FBPA inh: inconclusive; Shiga inhibitor: -14; LmPK inh: 0%

What do the screens show for `CCOc1ccc(C2=C(C(C)=O)Sc3nnc(C)n3N2C(C)=O)cc1`?
Tb PYK inh: 3%; Cycloheximide cs: 20*; Shiga inhibitor: 45

What do the screens show for `CCN1C(C)=C(C(=O)OC)C(c2ccccc2)N2C(=O)[C@](O)(C(=O)OC)CC(C#N)=C12` (stereo partly drawn)?
Giardia FBPA inh: 0%[12.9 µM]

Results for CN1CCN(C2=C(Cl)C(=O)C(c3cnc(N4CCCCC4)s3)=C(Cl)C2=O)CC1 ?
Tb PYK inh: 1µM*; RE007 growth inh: inconclusive; Cycloheximide cs: -2; Giardia FBPA inh: 5%; Shiga inhibitor: -4; LmPK inh: inconclusive

What do the screens show for `Cc1ccnc(NC(=O)c2ccc([N+](=O)[O-])s2)c1`?
Tb PYK inh: 1%; RE007 growth inh: inconclusive; Cycloheximide cs: 60*; Giardia FBPA inh: -6%; Shiga inhibitor: 85*; LmPK inh: -12%

What do the screens show for `Cn1ncc2c(N3CCN(c4ccc(F)cc4)CC3)ncnc21`?
Tb PYK inh: 1%

How did CCC(C)c1ccc2oc(-c3ccc(NC(=O)c4ncn[nH]4)cc3)nc2c1 (stereo not drawn) do in these assays?
Tb PYK inh: 3%; RE007 growth inh: 15%; Cycloheximide cs: 8; Giardia FBPA inh: 18%; Shiga inhibitor: 41*; LmPK inh: 2%

Results for COCC1CCCCN1C(=O)c1ccc2oc(CCc3ccccc3)nc2c1 (stereo not drawn) ?
Tb PYK inh: 2%; RE007 growth inh: -7%; Cycloheximide cs: 37*; Giardia FBPA inh: 5%; Shiga inhibitor: 94*; LmPK inh: 11%

Results for Cc1ccc(NCc2ccccc2O)cc1 ?
Tb PYK inh: 3%; RE007 growth inh: -6%; Cycloheximide cs: 30*; Giardia FBPA inh: -6%; Shiga inhibitor: 72*; LmPK inh: -4%

What do the screens show for `Cc1ccc(-c2nnc(Cc3ccc(Cl)cc3)o2)cc1`?
Tb PYK inh: 1%; RE007 growth inh: -18%; Cycloheximide cs: 29; Giardia FBPA inh: 6%; Shiga inhibitor: 39; LmPK inh: 8%

How did COC(=O)Cc1c(OC)ccn(CCc2c[nH]c3ccccc23)c1=O do in these assays?
Tb PYK inh: -2%; RE007 growth inh: 11%; Cycloheximide cs: 34*; Giardia FBPA inh: -7%; Shiga inhibitor: 103*; LmPK inh: 0%

How did CCOC(=O)Cc1csc(NC(=O)c2ccncc2)n1 do in these assays?
Tb PYK inh: -15%; RE007 growth inh: 21%; Cycloheximide cs: -4; Giardia FBPA inh: 0%; Shiga inhibitor: 7; LmPK inh: -3%

What do the screens show for `CNc1oc(/C=C/c2ccccc2)nc1C#N`?
Tb PYK inh: -7%; RE007 growth inh: 2%; Cycloheximide cs: 78*; Giardia FBPA inh: 0%; Shiga inhibitor: 122*; LmPK inh: 0%

How did CCc1ccc2nc(N(CCN(CC)CC)C(=O)c3ccco3)sc2c1 do in these assays?
Tb PYK inh: 4%

Results for Cc1nc2ccc(C(=O)Nc3cccc([N+](=O)[O-])c3)cc2s1 ?
Tb PYK inh: -2%; RE007 growth inh: -12%; Cycloheximide cs: 30*; Giardia FBPA inh: -4%; Shiga inhibitor: 101*; LmPK inh: 0%

What do the screens show for `CCc1c(C)nc2nc(-c3ccccc3)nn2c1NCc1ccc(C)cc1`?
Tb PYK inh: 4%

Results for O=C(N/N=C/C1CC2CCC1C2)c1ccc2c(c1)OCO2 (stereo not drawn) ?
Tb PYK inh: -4%; RE007 growth inh: -11%; Cycloheximide cs: 41*; Giardia FBPA inh: -3%; Shiga inhibitor: 39*; LmPK inh: -3%

What do the screens show for `CC1=NN(C(N)=S)C(=O)C1N=Nc1cccc(C)c1` (stereo not drawn)?
Tb PYK inh: -1%; RE007 growth inh: -9%; Cycloheximide cs: 22*; Giardia FBPA inh: 7%; Shiga inhibitor: 24; LmPK inh: 2%

How did O=C(Nc1ccccc1Cl)c1cnccn1 do in these assays?
Tb PYK inh: 1%; RE007 growth inh: -16%; Cycloheximide cs: 11; Giardia FBPA inh: 2%; Shiga inhibitor: 41; LmPK inh: -4%

How did O=C(NCCOc1ccccc1)O[C@@H]1C(=O)c2cc(Br)ccc2O[C@H]1c1ccc2c(c1)OCO2 do in these assays?
Giardia FBPA inh: 1%

Results for COc1ccc(-c2c(C)c3ccc(OCC(C)=O)cc3oc2=O)cc1 ?
Cycloheximide cs: 49*; Giardia FBPA inh: -7%; Shiga inhibitor: 110*; LmPK inh: -3%

What do the screens show for `COc1ccc2c(c1)cc1c(=O)n(CC(=O)NCCCc3ccccc3)nc(C)n12`?
Tb PYK inh: 1%

What do the screens show for `O=C(Nc1ccccc1)Nc1ccccc1Br`?
Tb PYK inh: -2%; RE007 growth inh: -22%; Cycloheximide cs: 68*; Giardia FBPA inh: -1%; Shiga inhibitor: 117*; LmPK inh: -23%

How did Cn1c(SCc2cccc(F)c2)nc2c([nH]c3ccccc32)c1=O do in these assays?
Tb PYK inh: 3%

How did O=c1c2ccccc2sn1-c1ccccc1F do in these assays?
Tb PYK inh: 7.1µM*; RE007 growth inh: 35µM*

How did CCCC(=O)Nc1cccc(C(=O)Nc2nccs2)c1 do in these assays?
Tb PYK inh: -12%; RE007 growth inh: 14%; Cycloheximide cs: 9; Giardia FBPA inh: 0%; Shiga inhibitor: 2; LmPK inh: 1%

What do the screens show for `CCCN(CC(=O)Nc1cc(Cl)ccc1Cl)C(=O)/C=C/c1cc(OC)ccc1OC`?
Tb PYK inh: 2%; RE007 growth inh: -9%

Results for NC(=O)C1CCN(c2ncnc3c2cnn3-c2cccc(Cl)c2)CC1 ?
Tb PYK inh: -10%
